PLK1 PBD block – qHTS for Inhibitors of PLK1-PDB (polo-like kinase 1 - polo-box domain): Primary Screen | Serine/threonine-protein kinase PLK1 (Homo sapiens), P53350 | Plk1 PBD binding of FITC phosphopeptide, fluorescence polarization | AID 720504, 2013 | 2.8% of 360,000 active | Potency, µM, for the others: max response, negative = inhibition, hits mostly inhibitors; also: potency is read from the fitted curve at half-maximal effect; series mostly up to about 57 µM; % is scaled to controls: 0 for no effect and ±100 for the full control effect; nearly all actives have a fitted effect of over 65% in size
HP1b chromo inh – HTS for Inhibitors of HP1-beta Chromodomain Interactions with Methylated Histone Tails. Chromobox protein homolog 1 (Homo sapiens), P83916. AlphaScreen HP1-beta / biotin-H3K9me3 peptide binding. Potency, µM (titrated, usually from 114 µM), without a hit: top-dose activity change, negative = inhibition, usual class: inhibitors. 0.56% of 390,000 active. AID 540317, 2011; also: potency is read from the fitted curve at half-maximal effect; nearly all actives have a fitted effect of over 70% in size
Target sequence (P83916 whole entry, looked up): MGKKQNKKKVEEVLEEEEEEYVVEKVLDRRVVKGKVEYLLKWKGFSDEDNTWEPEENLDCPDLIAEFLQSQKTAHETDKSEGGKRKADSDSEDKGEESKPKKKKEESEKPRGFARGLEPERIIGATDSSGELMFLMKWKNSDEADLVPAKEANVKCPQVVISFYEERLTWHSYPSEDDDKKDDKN
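HP1-beta protein (50 nM final) preincubated 30 min at room temperature with biotinylated H3(1-18)K9me3 peptide (50 nM) in PBS pH 7.4, 0.01% Tween-20, then compound added for 30 min. AlphaScreen streptavidin donor/nickel chelate acceptor beads (10 ug/mL final), 30 min dark, luminescence read.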
BAZ2B block – qHTS Assay for Inhibitors of BAZ2B; Bromodomain adjacent to zinc finger domain protein 2B (Homo sapiens), Q9UIF8; Potency, µM (highest dose often 114 µM), inactives show at the top dose activity change, negative = inhibition, most hits filed as inhibitors; 4.4% of 360,000 active; AlphaScreen BAZ2B-H3K14Ac peptide displacement; also: potency is read from the fitted curve at half-maximal effect; % is scaled to controls: 0 for no effect and ±100 for the full control effect; nearly all actives have a fitted effect of over 60% in size
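Multi-concentration screen (max 110 uM) measuring displacement of acetylated histone H3 peptide from BAZ2B by AlphaScreen, using 50 nM protein, 50 nM peptide and 10 ug/mL streptavidin donor plus Ni-chelate acceptor beads.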
PI5P4K alpha inh – qHTS for Inhibitors of phosphatidylinositol 5-phosphate 4-kinase (PI5P4K) | 1.2% of 330,000 active | max response, % | Phosphatidylinositol 5-phosphate 4-kinase type-2 alpha (Homo sapiens), P48426 | AID 652105, 2013 | PI5P4Kalpha enzyme, ADP-Glo luminescence, 60 min; active compounds read low; active = max response of -50% or lower; inconclusive = between -30% and -50%; inactive = -30% or higher; also: value at the top dose of about 77 µM; % is scaled to controls: 0 for no effect and ±100 for the full control effect
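Compounds were pin-transferred onto PI5P4Kalpha and substrate in HEPES pH 7.4 buffer with EGTA, CHAPS and 5% DMSO. ATP (5 microM final) started the reaction, which ran 60 minutes at room temperature before ADP-Glo detection.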
JMJD2A Tudor inh – qHTS Assay for Inhibitors of JMJD2A-Tudor Domain; Lysine-specific demethylase 4A (Homo sapiens), O75164; AlphaScreen JMJD2A-Tudor / H3K4me3 peptide binding; Potency, µM (series often up to 114 µM), without a hit: top-dose activity change, negative = inhibition, usual class: inhibitors; 4.4% of 390,000 active; AID 504339, 2011; also: potency is read from the fitted curve at half-maximal effect; % is scaled to controls: 0 for no effect and ±100 for the full control effect; nearly all actives have a fitted effect of over 50% in size
G9a inh – qHTS Assay for Inhibitors of Histone Lysine Methyltransferase G9a | Histone-lysine N-methyltransferase EHMT2 (Homo sapiens), Q96KQ7 | G9a H3K9 monomethylation, AlphaScreen, 2 h | Potency, µM (highest dose often 102 µM), for inactives: top-dose activity, negative = inhibition, most hits filed as inhibitors | 8.8% of 350,000 active | AID 504332, 2011; also: potency is read from the fitted curve at half-maximal effect; % is scaled to controls: 0 for no effect and ±100 for the full control effect; nearly all actives have a fitted effect of over 75% in size
Target sequence (Q96KQ7 913-1193 limits assumed): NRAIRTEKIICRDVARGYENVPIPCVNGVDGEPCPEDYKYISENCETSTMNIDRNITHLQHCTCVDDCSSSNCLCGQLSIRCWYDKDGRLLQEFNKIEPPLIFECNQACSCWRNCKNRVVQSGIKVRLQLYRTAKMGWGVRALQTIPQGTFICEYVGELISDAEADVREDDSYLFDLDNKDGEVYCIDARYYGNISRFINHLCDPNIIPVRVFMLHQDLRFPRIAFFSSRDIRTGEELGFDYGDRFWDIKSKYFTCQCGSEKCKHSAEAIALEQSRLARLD
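Readings reflect AlphaScreen signal from monomethyl-H3K9 antibody detection. HMT at 20 nM; substrate b-H3K9 500 nM; cofactor SAM 20 uM; 2 h RT reaction; compounds tested as titrations in qHTS with 15 min preincubation.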
* hit, by the source's call; u = inconclusive; x = not tested or not shown; [ ] = remark or other dose. Sampled rows, rich in hits. Any-hit rate of the full collection: about 12%. Unless noted, calls follow the shape of the dose curve; as a rule, active = well fitted curve in the direction sought with a large enough effect; inconclusive = small, poorly fitted or top-dose-only effect, or another doubt; inactive = no such curve, though single readings can be large; an effect the other way counts as inactive or inconclusive.

SMILES	PLK1 PBD block	HP1b chromo inh	BAZ2B block	PI5P4K alpha inh	JMJD2A Tudor inh	G9a inh
O=C(O)/C=C/C(=O)Nc1ccc(C2(c3ccc(NC(=O)/C=C/C(=O)O)cc3)c3ccccc3-c3ccccc32)cc1	30µM*	17%	50µM*	-58*	-35%	x
C#CCOCCOCCOCCNc1nc(N2CCN(C(=O)[C@H]([C@@H](C)CC)n3cc([C@@H](N)CO)nn3)CC2)nc(N2CCN(C(=O)[C@H](CCCCN)n3cc([C@@H](N)C(C)CC)nn3)CC2)n1 (some centres undefined)	-3%	39%	50µM*	5	50µM*	12%[12.7 µM]
CCOc1cc(N2CCOCC2)c(OCC)cc1NC(=O)c1ccccc1	-5%	-3%	u	-9	-20%	u
O=C(/C=C/c1ccco1)Oc1ccc(C(=S)N2CCOCC2)cc1	12µM*	-20%	-34%	u	18µM*	u
Cc1ccc(N/C=C(\C2OC(=O)c3ccccc32)[N+](=O)[O-])c(C)c1 (centres undefined)	u	u	-32%	13	-21%[11.4 µM]	u
COc1ccc(OC)c(C2C(C(=O)c3ccco3)=C(O)C(=O)N2Cc2cccnc2)c1 (centres undefined)	0%	36%	u	-1	-21%	u
COc1ccc(NC(=O)C2=C(C)Nc3nc(SCc4ccccc4)nn3C2c2cc(OC)ccc2OC)cc1 (centres undefined)	x	20%	-11%	x	-5%	-3%[59 µM]
COc1ccc(Cl)cc1N=Nc1ncc[nH]1	x	x	x	x	x	5%[59 µM]
O=C(NCCN1CCOCC1)C1(C(F)(F)F)C/C(=C/CCO)CCCO1 (centres undefined)	x	29%	x	x	-12%	x
CC(=O)OC(C(=O)N1CCN(c2ccc(F)cc2)CC1)c1ccccc1 (centres undefined)	-14%	40%	-9%	2	-17%	-39%[59 µM]
CCNc1oc(-c2ccc(OC)cc2)nc1S(=O)(=O)c1ccc(Br)cc1	-3%	29%	-5%	x	-19%	56µM*
Cc1csc(NC(=O)C2CCCCC2C(=O)O)n1 (centres undefined)	-11%	34%	2%	1	7%	8%[59 µM]
O=C(CSc1nc2scc(-c3ccccc3)c2c(=O)[nH]1)NC1CCCCC1	x	x	3%	x	x	16%
CC(NC(=O)Cn1ncc2c3ccccc3n(Cc3ccc(F)cc3)c2c1=O)c1ccccc1 (centres undefined)	x	9%	4%	x	-23%	13%[59 µM]
CCOc1ccc(CNS(=O)(=O)c2ccc(-c3coc(C)n3)cc2)cc1OC	x	26%[57 µM]	1%	x	-6%	0%[59 µM]
COc1ccc(C(C)C)cc1S(=O)(=O)NC1CCCC1	-7%	27%	-11%	6	-18%	8%[12.7 µM]
Cc1ccc(NC(=O)Cn2cc3c(n2)CCCC3)cc1Cl	x	31%	3%	x	-13%	9%[59 µM]
CCCCc1ccc(NC(=S)NCc2cccc(OC)c2)cc1	-27%	47%	-1%	16	0%	21%
Fc1ccccc1-c1csc(=Nc2cccnc2)n1CCCn1ccnc1	-8%	-19%	45µM*	5	u	45µM*
Cc1c2ccccc2cc(Cc2ccccc2)[n+]1C	-5%	28%	-13%	0	-1%	28µM*
COCCCn1c(-c2ccc(Cl)cc2)n[nH]c1=S	-12%	-11%	-17%	2	7.9µM*	4µM*
Clc1ccc(-c2csc(Nc3ccccc3)[n+]2Cc2ccco2)c(Cl)c1	-8%	u	25µM*	3	-36%	32µM*
COc1ccc(C(=O)NCCCCCC(=O)N/N=C/c2ccco2)cc1OC	-6%	19%	1%	2	-14%	-8%
CN(C)c1ccc(C(C(=O)NCC2CCCO2)N(C(=O)c2snc(C(N)=O)c2N)c2ccccc2)cc1 (centres undefined)	-3%	28%	-1%	0	-6%	-10%
Cc1ccc(NC(=S)N2CCCCC2)cc1C	-4%	5%	-12%	4	-9%	-4%[59 µM]
SMILES	PLK1 PBD block	HP1b chromo inh	BAZ2B block	PI5P4K alpha inh	JMJD2A Tudor inh	G9a inh
Cc1sc2c(c1C)C(=O)NC(c1cccc(O)c1)N2 (centres undefined)	x	x	-8%	x	x	45µM*
Cc1cc(Cl)ccc1NC(=O)CN1C(=O)C(=O)N(C2CCCC2)C1=O	-9%	31%	-3%	-2	-10%	15%[12.7 µM]
COc1ccc(NC(=O)CSCC(=O)Nc2sccc2C#N)cc1	-22%	25%	-6%	-26	-17%	40µM*
COc1cc2[nH]c(=O)n(CCCC(=O)NCc3ccccc3Cl)c(=O)c2cc1OC	x	17%	1%	x	-2%	u
CSC(=Nc1ccc(Cl)cc1)N[n+]1ccccc1	-8%	-3%	-29%	7	-11%	2µM*
O=C(O)C1CSC(c2ccco2)N1 (centres undefined)	u	40µM*	50µM*	-80*	-22%[11.4 µM]	3.2µM*
COC(=O)c1c(-c2cccs2)csc1NC(=O)COc1c(C)ccc(C)c1C	x	u	u	x	79µM*	1.4µM*
CCCC1NC(C(=O)O)Cc2c1[nH]c1ccccc21 (centres undefined)	19µM*	-4%	-4%	-8	16µM*	x
NS(=O)(=O)c1ccc(NC(=S)N2CCN(Cc3ccc4c(c3)OCO4)CC2)cc1	12µM*	-1%	-37%	-2	-22%	-106%[59 µM]
COc1ccc(OCCN(C)Cc2ccccc2)cc1	-4%	10%	4%	x	-26%	u
COc1cccc(NC(=O)CN2C(=O)CSc3ccc(S(=O)(=O)N4CCCC4)cc32)c1	x	38%	u	x	-18%	-15%[59 µM]
Cc1cc(NC(=O)COCc2cc(-c3ccc(F)cc3)on2)ccc1Br	x	63%	17%	x	22%	7%[59 µM]
O=C(Nc1ccc(F)cc1)c1ccc(-n2cnc3cccnc32)cc1	x	47%	-12%	x	-1%	-1%[59 µM]
Cc1ccc(C(=O)CCC(=O)Nc2ccccc2C)c(C)c1	-15%	20%	3%	0	-10%	28%
CCn1c(N)c(C(=O)NCC2CCCO2)sc1=S (centres undefined)	4.7µM*	11µM*	79µM*	u	u	-119%[12.7 µM]
CN1C(=O)C(=O)/C(=C(/O)c2ccccc2)C1c1ccccc1 (centres undefined)	-5%	21%	-4%	2	-22%	u
COc1cc(NC(=O)CN2C(=O)C(c3ccc(C)cc3)=NC23CCCCC3)cc(OC)c1	x	25%	-18%	x	-19%	-7%[59 µM]

Source: PubChem BioAssay
